# Read-outs that look alike come from different tables or passages of the source.
# Assays:
# AAK1 = system: AAK1; parameters: species or system human, MV4-11 + K-562 + COLO205 + SK-N-BE2 + OVCAR-8; settings: read-out: apparent Kd, n = 1
# Q6ZSR9 = Q6ZSR9 (human, UniProt Q6ZSR9); parameters: species or system MV4-11 + K-562 + COLO205 + SK-N-BE2 + OVCAR-8; settings: read-out: apparent Kd, compound concentrations: 100 nM and 1000 nM (sheet 'Samples'), n = 1
# RET = system: RET; parameters: species or system human, MV4-11 + K-562 + COLO205 + SK-N-BE2 + OVCAR-8; settings: read-out: apparent Kd, n = 1
# RIPK3 = system: RIPK3; parameters: species or system human, MV4-11 + K-562 + COLO205 + SK-N-BE2 + OVCAR-8; settings: read-out: apparent Kd, n = 1
# TNK1 = system: TNK1; parameters: species or system human, MV4-11 + K-562 + COLO205 + SK-N-BE2 + OVCAR-8; settings: read-out: apparent Kd, n = 1
# YES1 = system: YES1; parameters: species or system human, MV4-11 + K-562 + COLO205 + SK-N-BE2 + OVCAR-8; settings: read-out: apparent Kd, n = 1
# ABL1 = system: ABL1; parameters: species or system human, MV4-11 + K-562 + COLO205 + SK-N-BE2 + OVCAR-8; settings: read-out: apparent Kd, compound concentrations: 100 nM and 1000 nM (sheet 'Samples'), n = 1
# ABL2 = system: ABL2; parameters: species or system human, MV4-11 + K-562 + COLO205 + SK-N-BE2 + OVCAR-8; settings: read-out: apparent Kd, compound concentrations: 100 nM and 1000 nM (sheet 'Samples'), n = 1
# BCR = system: BCR; parameters: species or system human, MV4-11 + K-562 + COLO205 + SK-N-BE2 + OVCAR-8; settings: read-out: apparent Kd, compound concentrations: 100 nM and 1000 nM (sheet 'Samples'), n = 1
# FYN = system: FYN; parameters: species or system human, MV4-11 + K-562 + COLO205 + SK-N-BE2 + OVCAR-8; settings: read-out: apparent Kd, compound concentrations: 100 nM and 1000 nM (sheet 'Samples'), n = 1
# GAK = system: GAK; parameters: species or system human, MV4-11 + K-562 + COLO205 + SK-N-BE2 + OVCAR-8; settings: read-out: apparent Kd, compound concentrations: 100 nM and 1000 nM (sheet 'Samples'), n = 1
# HCK = system: HCK; parameters: species or system human, MV4-11 + K-562 + COLO205 + SK-N-BE2 + OVCAR-8; settings: read-out: apparent Kd, compound concentrations: 100 nM and 1000 nM (sheet 'Samples'), n = 1
# PTK6 = system: PTK6; parameters: species or system human, MV4-11 + K-562 + COLO205 + SK-N-BE2 + OVCAR-8; settings: read-out: apparent Kd, compound concentrations: 100 nM and 1000 nM (sheet 'Samples'), n = 1
# RIPK2 = system: RIPK2; parameters: species or system human, MV4-11 + K-562 + COLO205 + SK-N-BE2 + OVCAR-8; settings: read-out: apparent Kd, compound concentrations: 100 nM and 1000 nM (sheet 'Samples'), n = 1
# CLK1 = system: CLK1; parameters: species or system human, MV4-11 + K-562 + COLO205 + SK-N-BE2 + OVCAR-8; settings: read-out: apparent Kd, compound concentrations: 100 nM and 1000 nM (sheet 'Samples'), n = 1
# CLK4 = system: CLK4; parameters: species or system human, MV4-11 + K-562 + COLO205 + SK-N-BE2 + OVCAR-8; settings: read-out: apparent Kd, compound concentrations: 100 nM and 1000 nM (sheet 'Samples'), n = 1
# CSNK2A1;CSNK2A3 = system: CSNK2A1;CSNK2A3; parameters: species or system human, MV4-11 + K-562 + COLO205 + SK-N-BE2 + OVCAR-8; settings: read-out: apparent Kd, compound concentrations: 100 nM and 1000 nM (sheet 'Samples'), n = 1
# CSNK2A2 = system: CSNK2A2; parameters: species or system human, MV4-11 + K-562 + COLO205 + SK-N-BE2 + OVCAR-8; settings: read-out: apparent Kd, compound concentrations: 100 nM and 1000 nM (sheet 'Samples'), n = 1
# LCK = system: LCK; parameters: species or system human, MV4-11 + K-562 + COLO205 + SK-N-BE2 + OVCAR-8; settings: read-out: apparent Kd, compound concentrations: 100 nM and 1000 nM (sheet 'Samples'), n = 1
# [1] = compound concentrations:100 nM and 1000 nM (sheet 'Samples')
# Q6ZSR9, sequence (Q6ZSR9 whole entry, looked up): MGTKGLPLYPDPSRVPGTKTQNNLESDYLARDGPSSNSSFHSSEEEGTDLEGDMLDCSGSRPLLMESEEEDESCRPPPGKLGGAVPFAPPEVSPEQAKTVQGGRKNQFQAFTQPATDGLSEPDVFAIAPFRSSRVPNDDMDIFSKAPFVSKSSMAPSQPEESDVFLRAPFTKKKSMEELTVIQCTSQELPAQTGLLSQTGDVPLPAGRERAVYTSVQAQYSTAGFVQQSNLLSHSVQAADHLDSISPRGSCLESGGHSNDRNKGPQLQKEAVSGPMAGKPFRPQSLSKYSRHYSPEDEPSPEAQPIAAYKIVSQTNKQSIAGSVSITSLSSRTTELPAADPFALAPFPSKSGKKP
structure (smiles),measurement,setting,value
Cc1cccc(Nc2nc(NCCN)ncc2C(N)=O)c1 [GSK1292139B],potency estimated from few doses,"AAK1; compound concentrations: 100 nM and 1000 nM (sheet 'Samples'), CATDS: 0.21003536001632001",164 nM
same,potency estimated from few doses,Q6ZSR9; CATDS: 0.320838512301937,88 nM
CS(=O)(=O)Cc1ccc(Nc2nccc(-c3c(-c4cccc(NC(=O)C5CCCCC5)c4)nn4ncccc34)n2)cc1 [GSK350559A],potency estimated from few doses,RET; [1],1370 nM
same,potency estimated from few doses,RIPK3; [1],1130 nM
same,potency estimated from few doses,TNK1; [1],261 nM
same,potency estimated from few doses,YES1; [1],461 nM
Nc1nc(-c2ccc3c(N)n[nH]c3c2)cc(N2CCCCC2)n1 [GSK2228768A],potency estimated from few doses,AAK1; [1],749 nM
Cl.Oc1cccc(Nc2ccnc3cc(-c4ccncc4)ccc23)c1 [GW494601A],potency estimated from few doses,ABL1; CATDS: 3.6017646503182399E-2,127 nM
same,potency estimated from few doses,ABL2; CATDS: 5.7742248446513503E-2,32.5 nM
same,potency estimated from few doses,BCR; CATDS: 9.7304657047822804E-2,10.5 nM
same,potency estimated from few doses,FYN; CATDS: 2.0819366263931199E-2,1150 nM
same,potency estimated from few doses,GAK; CATDS: 8.36996948680125E-2,14.1 nM
same,potency estimated from few doses,HCK; CATDS: 2.0776424104180801E-2,1170 nM
same,potency estimated from few doses,PTK6; CATDS: 1.98277031575195E-2,1530 nM
same,potency estimated from few doses,"RET; compound concentrations: 100 nM and 1000 nM (sheet 'Samples'), CATDS: 7.2637191041935695E-2",19 nM
same,potency estimated from few doses,RIPK2; CATDS: 0.103970438166355,9.31 nM
same,potency estimated from few doses,"RIPK3; compound concentrations: 100 nM and 1000 nM (sheet 'Samples'), CATDS: 6.8751849319998101E-2",21.5 nM
O=C1N=C(NCc2cccs2)SC1Cc1ccc2ncccc2c1 (stereo not drawn) [RO4629078-000],potency estimated from few doses,ABL1; CATDS: 1.03104130889283E-2,621 nM
same,potency estimated from few doses,ABL2; CATDS: 1.75956171974825E-2,217 nM
same,potency estimated from few doses,BCR; CATDS: 1.49763815406264E-2,286 nM
same,potency estimated from few doses,CLK1; CATDS: 1.45453045118455E-2,302 nM
same,potency estimated from few doses,CLK4; CATDS: 1.03422471087564E-2,616 nM
same,potency estimated from few doses,CSNK2A1;CSNK2A3; CATDS: 1.1621769953454601E-2,472 nM
same,potency estimated from few doses,CSNK2A2; CATDS: 1.0295745768990301E-2,623 nM
same,potency estimated from few doses,FYN; CATDS: 9.7047847946103404E-3,723 nM
same,potency estimated from few doses,GAK; CATDS: 1.7863526328031998E-2,211 nM
same,potency estimated from few doses,HCK; CATDS: 1.13886455432966E-2,493 nM
same,potency estimated from few doses,LCK; CATDS: 1.24730570121841E-2,406 nM
same,potency estimated from few doses,PTK6; CATDS: 9.8307432544906398E-3,699 nM
same,potency estimated from few doses,Q6ZSR9; CATDS: 1.4224903483056099E-2,314 nM
same,potency estimated from few doses,"RET; compound concentrations: 100 nM and 1000 nM (sheet 'Samples'), CATDS: 1.39088138771742E-2",328 nM
same,potency estimated from few doses,RIPK2; CATDS: 9.4422951571236906E-3,777 nM
same,potency estimated from few doses,"TNK1; compound concentrations: 100 nM and 1000 nM (sheet 'Samples'), CATDS: 2.1497624040677302E-2",158 nM
same,potency estimated from few doses,"YES1; compound concentrations: 100 nM and 1000 nM (sheet 'Samples'), CATDS: 1.15943383738287E-2",474 nM
O=C1N=C(NCCc2ccccc2F)S/C1=C\c1ccc2ncccc2c1 [RO4498483-000],potency estimated from few doses,"AAK1; compound concentrations: 100 nM and 1000 nM (sheet 'Samples'), CATDS: 8.5407630700809506E-2",957 nM
same,potency estimated from few doses,CLK1; CATDS: 0.138137656029612,347 nM
same,potency estimated from few doses,CLK4; CATDS: 9.8466136533641502E-2,675 nM
same,potency estimated from few doses,CSNK2A1;CSNK2A3; CATDS: 0.15223513812582401,295 nM
same,potency estimated from few doses,CSNK2A2; CATDS: 0.14884656797599799,306 nM
same,potency estimated from few doses,Q6ZSR9; CATDS: 8.1205084555915505E-2,1100 nM
NC(=O)c1cccc(Nc2nccc(Nc3cccc4[nH]ncc34)n2)c1 [GW782612X],potency estimated from few doses,ABL1; CATDS: 3.3551530123454902E-2,1900 nM
same,potency estimated from few doses,ABL2; CATDS: 4.6849720703519497E-2,629 nM
same,potency estimated from few doses,BCR; CATDS: 5.7731069178064698E-2,381 nM
same,potency estimated from few doses,CLK1; CATDS: 3.6631639688053302E-2,1340 nM
same,potency estimated from few doses,CLK4; CATDS: 4.0513674478844103E-2,951 nM
same,potency estimated from few doses,CSNK2A2; CATDS: 3.4795292983427199E-2,1630 nM
same,potency estimated from few doses,GAK; CATDS: 4.0699733875589103E-2,937 nM
same,potency estimated from few doses,RIPK2; CATDS: 7.1079405795032996E-2,247 nM
Cc1ccc(O)cc1Nc1ccnc2cc(-c3ccc(CN4CCCCC4)o3)ccc12 [GW557777X],potency estimated from few doses,ABL1; CATDS: 4.3692235612931E-2,8.34 nM
same,potency estimated from few doses,ABL2; CATDS: 6.7746368355333403E-2,2.92 nM
same,potency estimated from few doses,BCR; CATDS: 0.10189444124387,1.17 nM
same,potency estimated from few doses,FYN; CATDS: 2.5035707525361502E-2,44.5 nM
same,potency estimated from few doses,GAK; CATDS: 5.9852273314458602E-2,3.88 nM
same,potency estimated from few doses,HCK; CATDS: 2.2990890088698399E-2,60.9 nM
same,potency estimated from few doses,LCK; CATDS: 1.5741185519971699E-2,353 nM
same,potency estimated from few doses,PTK6; CATDS: 2.4564391165164502E-2,47.6 nM
same,potency estimated from few doses,"RET; compound concentrations: 100 nM and 1000 nM (sheet 'Samples'), CATDS: 4.4477848245190701E-2",7.97 nM
same,potency estimated from few doses,RIPK2; CATDS: 5.5536056615070897E-2,4.62 nM
same,potency estimated from few doses,"RIPK3; compound concentrations: 100 nM and 1000 nM (sheet 'Samples'), CATDS: 1.48381507951055E-2",508 nM
same,potency estimated from few doses,"YES1; compound concentrations: 100 nM and 1000 nM (sheet 'Samples'), CATDS: 2.43288733372133E-2",49.3 nM

# From paper PMC11062922 (Nature Chemical Biology, 2023)
